Inconclusive results are not listed. A call without a number means that no potency is given here. Active and inactive are the calls of the source. Calls come from the whole dose curve; as a rule, active = well fitted cell-killing curve with a large enough effect; inconclusive = small, poorly fitted or top-dose-only effect; inactive = no such curve, though single readings can be large or run the other way.
Assay: qHTS of pediatric cancer cell lines to identify multiple opportunities for drug repurposing: Primary screen for OHS-50 cells (AID 1347103); note: nearly all actives have a fitted effect of over 40% in size
Details: OHS-50 osteosarcoma viability, CellTiter-Glo luminescence, 48 h; series mostly up to 57.3 µM
Excerpt: Drug repurposing or repositioning has been offered as a strategy for drug development in oncology programs. This approach has special potential for childhood cancers and other rare or orphan diseases, where the expected return on new drug development has been a disincentive to pharmaceuticals.
In this project we exploit the poly-pharmacology of drugs to discover new indications via phenotypic screening of a panel of 19 well-characterized cell lines derived from solid tumors seen in children and adolescents. The goal is to identify approved drugs with previously unrecognized anticancer properties that has the potential to reveal new mechanisms and biological processes involved in carcinogenesis or drug resistance. We employed a titration-based paradigm (quantitative high-throughput screening or qHTS), where all compounds were tested at multiple concentrations for their effect on cell viability. Concentration-response curves (CRCs) were derived directly from the primary screen, and both potency and efficacy values were used to identify compounds with robust bioactivity profiles. We screened the NIH Chemical Genomics Center (NCGC) Pharmaceutical Collection (NPC) and Mechanism Interrogation Plate (MIPE) small molecule collections of approved and investigational compounds against these cell lines; and measured metabolically active cells after 48 hours of compound treatment as a proxy for cell viability.
Assay Submitter: Nathalia J. Martinez, National Center for Advancing Translational Sciences, National Institutes of Health, Rockville, MD, USA; email: natalia.martinez@nih.gov
[1] Shen, M et al. Quantitative high-throughput phenotypic screening of pediatric cancer cell lines identifies multiple opportunities for drug repurposing. Oncotarget 2017 Dec 19;9(4):4758-4772. PMID 29435139.
The cells were obtained from University of North Carolina (UNC), Pediatric Preclinical Testing Program (PPT), and Coriell Institute (CI).
qHTS cell viability assay:
Cells were assayed in growth media at a density of 500-1,000 cells/well. Five microliters of cells were dispensed into 1,536-well, white, solid-bottom, TC-treated plates (Greiner Bio One) using a multidrop dispenser and incubated at 37 degrees C, 5% CO2, under a humidified atmosphere for 5 hours. Twenty-three nanoliters of compounds and controls (neutral control DMSO or positive control bortezomib at final concentration of 2.3 µM) were subsequently transferred by Kalypsys pintool. For primary screens, the MIPE collection was tested at 11-point dilutions (final concentrations range from 0.78 nM to 46 µM) and the NPC collection at 8-point dilutions (final concentrations range from 0.59 nM to 46 µM). Compounds tested in follow-up screens were assayed at 11-point dilutions. Cells were incubated for 48 hours, followed by addition of 3 µL of CellTiter-Glo (Promega). After a 15 min incubation at room temperature, samples were analyzed for luminescence intensity using a ViewLux High-throughput CCD imager equipped with clear filters.
Potency is the fitted concentration of half-maximal effect.

SMILES | Potency | activity change, negative = cytotoxic
Cc1onc(-c2c(Cl)cccc2Cl)c1C(=O)N[C@@H]1C(=O)N2[C@@H]1SC(C)(C)[C@@H]2C(=O)O | inactive | –
C[C@@H]1C[C@H]2[C@@H]3C[C@H](F)C4=CC(=O)C(Cl)=C[C@]4(C)[C@@]3(F)[C@@H](O)C[C@]2(C)[C@@]1(O)C(=O)CO | inactive | –
CN1CCN(CCCN2c3ccccc3Sc3ccc(S(=O)(=O)N(C)C)cc32)CC1 | 24.6 µM (active) | –
CC(C)COC(=O)c1ccc(N)cc1 | inactive | –
C=CCc1ccc(O)c(OC)c1 | inactive | –
CC1=C(C(=O)O)N2C(=O)[C@@H](NC(=O)[C@H](N)c3ccc(O)cc3)[C@H]2SC1 | inactive | –
O=C(OCCOCCO)c1ccccc1Nc1cccc(C(F)(F)F)c1 | 24.6 µM (active) | –
O=c1c(-c2ccccc2)c1-c1ccccc1 | 13.8 µM (active) | –
OC[C@@H](O)[C@@H](O[C@@H]1O[C@H](CO)[C@H](O)[C@H](O)[C@H]1O)[C@H](O)[C@@H](O)CO | inactive | –
CC(=O)OCC(=O)NCCCOc1cccc(CN2CCCCC2)c1 | inactive | –
Cc1ncc(CSSCc2cnc(C)c(O)c2CO)c(CO)c1O | inactive | –
CO/N=C1\CN(c2nc3c(cc2F)c(=O)c(C(=O)O)cn3C2CC2)CC1CN (stereo not given) | inactive | –
COC(=O)C1=C(C)NC(C)=C(C(=O)O[C@@H]2CCCN(Cc3ccccc3)C2)[C@@H]1c1cccc([N+](=O)[O-])c1 | 19.5 µM (active) | –
CCN1CCCC1=O | inactive | –
C[C@H]1C[C@H]2[C@@H]3CCC4=CC(=O)C=C[C@]4(C)[C@@]3(Cl)[C@@H](O)C[C@]2(C)[C@@]1(O)C(=O)CO | 24.6 µM (active) | –
C[C@H](O)C(=O)Nc1c(I)c(C(=O)NC(CO)CO)c(I)c(C(=O)NC(CO)CO)c1I | inactive | –
CN1CCC(=C2c3ccccc3Sc3ccccc32)CC1 | 17.4 µM (active) | –
C[C@@H](CN(C)C)CN1c2ccccc2Sc2ccccc21 | 21.9 µM (active) | –
CC[C@@H](CO)NCCN[C@@H](CC)CO | inactive | –
COc1ccc(OC)c(C(O)CNC(=O)CN)c1 (stereo not given) | inactive | –

SMILES | Potency | activity change, negative = cytotoxic
CCn1cc(C(=O)O)c(=O)c2cnc(N3CCCC3)nc21 | – | -0.536% [at 11.5 µM] (inactive)
CCCOC(C(=O)OC1CCN(C)CC1)(c1ccccc1)c1ccccc1 | 27.6 µM (active) | –
CC(=O)N(O)CCCCCNC(=O)CCC(=O)N(O)CCCCCNC(=O)CCC(=O)N(O)CCCCCN | 13.8 µM (active) | –
CC(=O)CC(c1ccc([N+](=O)[O-])cc1)c1c(O)c2ccccc2oc1=O (stereo not given) | inactive | –
COC(=O)[C@@H]1CC2=CC(=O)CC[C@]2(C)[C@@]23O[C@@H]2C[C@@]2(C)[C@@H](CC[C@@]24CCC(=O)O4)[C@H]13 | inactive | –
C[C@]12C=CC(=O)C=C1CC[C@@H]1[C@@H]2[C@@H](O)C[C@@]2(C)[C@H]1CC[C@]2(O)C(=O)CO | inactive | –
C[C@H](CCC(=O)O)[C@H]1CC[C@H]2[C@@H]3C(=O)C[C@@H]4CC(=O)CC[C@]4(C)[C@H]3CC(=O)[C@]12C | inactive | –
CN1CCC[C@@H]1c1cccnc1 | inactive | –
CC1(C)O[C@@H]2C[C@H]3[C@@H]4C[C@H](F)C5=CC(=O)C=C[C@]5(C)[C@H]4[C@@H](O)C[C@]3(C)[C@]2(C(=O)CO)O1 | inactive | –
Clc1ccc2c(c1)CCc1cccnc1C2=C1CCNCC1 | 15.5 µM (active) | –
COC(=O)CCc1ccc(OCC(O)CNC(C)C)cc1 (stereo not given) | inactive | –
CCCCCC=CCC=CCCCCCCCC(=O)OCC | inactive | –
COc1c2occc2c(OC)c2c(=O)cc(C)oc12 | inactive | –
CCOC(=O)COc1ccc2c(C)c(CCN(CC)CC)c(=O)oc2c1Cl | inactive | –
CCC(C(=O)OCCN(CC)CC)c1ccccc1 (stereo not given) | inactive | –
COc1ccc(CN2CCN(C(c3ccc(F)cc3)c3ccc(F)cc3)CC2)c(OC)c1OC | 13.8 µM (active) | –
OCc1ccccc1O | inactive | –
N[C@H](Cc1c[nH]c2ccccc12)C(=O)O | inactive | –
Cc1cc2c(cc1CC(=O)c1sccc1S(=O)(=O)Nc1onc(C)c1Cl)OCO2 | inactive | –
CCN1CCN(c2cc3c(cc2F)c(=O)c(C(=O)O)cn3C2CC2)CC1 | inactive | –

— PubChem BioAssay (NCATS)
